# Assay outcomes: PubChem, National Center for Advancing Translational Sciences (NCATS)
# A selection: hits, their analogues and other compounds. The true share with any hit is near 1.2%.
# IDH1 R132H inh: qHTS for Inhibitors of mutant isocitrate dehydrogenase 1 (IDH1): qHTS. IDH1-R132H enzyme, NADPH consumption, diaphorase/resazurin fluorescence. Potency, µM (highest dose often 76.6 µM), without a hit: top-dose activity change, negative = inhibition, usual class: inhibitors. hit rate 0.093% among 390,000. AID 602179, 2012; also: potency is read from the fitted curve at half-maximal effect; % is scaled to controls: 0 for no effect and ±100 for the full control effect; nearly all actives have a fitted effect of over 65% in size
# Target sequence (O75874 whole entry R132H, stated change not applied): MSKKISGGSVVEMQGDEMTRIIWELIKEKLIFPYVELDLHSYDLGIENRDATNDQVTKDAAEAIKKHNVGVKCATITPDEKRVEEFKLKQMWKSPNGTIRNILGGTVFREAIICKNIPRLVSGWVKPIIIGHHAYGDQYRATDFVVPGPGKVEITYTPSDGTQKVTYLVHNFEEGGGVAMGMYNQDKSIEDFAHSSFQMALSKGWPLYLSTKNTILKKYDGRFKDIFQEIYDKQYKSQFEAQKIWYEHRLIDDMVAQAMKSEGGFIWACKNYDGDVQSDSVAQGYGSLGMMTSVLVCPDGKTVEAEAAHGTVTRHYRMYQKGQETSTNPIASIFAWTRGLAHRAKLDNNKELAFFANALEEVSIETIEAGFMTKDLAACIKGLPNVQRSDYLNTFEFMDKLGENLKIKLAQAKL
#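 IDH1-R132H (0.5 ug/mL) preincubated 30 min with compound, then NADPH (0.016 mM) and alpha-KG (2 mM) added; 80 min at RT, pH 7.5. Remaining NADPH coupled via diaphorase/resazurin to fluorescence (540/590 nm); concentration-response curves normalized to no-enzyme control.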
# Anesthetic bind: qHTS Assay for Identification of Novel General Anesthetics; Ferritin light chain (Equus caballus), P02791; apoferritin/1-aminoanthracene competitive binding, fluorescence; Potency, µM (highest dose often 77.5 µM), for inactives: at the top dose activity change, negative = displacement, most hits filed as inhibitors; hit rate 0.074% among 350,000; also: potency is read from the fitted curve at half-maximal effect; % is scaled to controls: 0 for no effect and ±100 for the full control effect; nearly all actives have a fitted effect of over 20% in size
# Target sequence (P02791 2-175 limits assumed): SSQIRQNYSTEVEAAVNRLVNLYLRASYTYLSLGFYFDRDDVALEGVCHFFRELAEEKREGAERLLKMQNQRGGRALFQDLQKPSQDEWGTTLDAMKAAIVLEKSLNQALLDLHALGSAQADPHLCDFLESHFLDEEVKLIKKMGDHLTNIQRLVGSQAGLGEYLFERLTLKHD
#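 Horse-spleen apoferritin (10 uM) in 50% saturated 1-aminoanthracene in PBS was incubated 10 min at room temperature with compound. Fluorescence (ex 380, em 535 nm) was normalized to free and bound 1-AMA, with concentration-response fitted by a four-parameter Hill equation.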
# hERG WT inh: qHTS for Inhibitors of KCHN2 3.1: Wildtype qHTS; U2OS, BacMam KCNH2, thallium flux FluxOr; stronger effect = lower value; hit rate 0.37% among 340,000; activity change, % at 1.84 µM; AID 720551, 2013;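 active = maximum activity change below -70%; inconclusive = maximum activity change between -70% and -50%; inactive = maximum activity change above -50%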; also: % is scaled to controls: 0 for no effect and ±100 for the full control effect
#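 U2OS cells were transduced with wild-type KCNH2 virus (2.03 x 10^8 / mL) for 4 h at room temperature, then cultured overnight at 37 C. Thallium flux was read with FluxOr dye. Rate constants were normalized to DMSO controls.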
# KCNH2 3.1 block: qHTS for Inhibitors of KCHN2 3.1: Mutant qHTS. hit rate 0.95% among 340,000. U2OS KCNH2 3.1, thallium flux FluxOr; stronger effect = lower value. AID 720553, 2013. activity change, % (tested at about 1.8 µM). Potassium voltage-gated channel subfamily H member 2, brain isoform KCNH2 3.1 (human);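 active = maximum activity change below -70%; inconclusive = maximum activity change from -70% to -50%; inactive = maximum activity change above -50%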;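 also: thallium influx rate constant from kinetic fluorescence after stimulation buffer; % is scaled to controls: 0 for no effect and ±100 for the full control effect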
#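 We transduce U2OS cells with the mutant 3.1 virus, culture them overnight, load FluxOr with Red40 quencher for 45 min, then add stimulation buffer and read kinetically for 2 min to derive a normalized rate constant.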
# S-ASM inh: Inhibitors of Secretory Acid Sphingomyelinase (S-ASM): qHTS; Sphingomyelin phosphodiesterase (Homo sapiens), P17405; Potency, µM (top dose mostly 57.5 µM), for the others: at the top dose activity change, negative = inhibition, most hits filed as inhibitors; AID 504937, 2011; placental ASM, HMU-PC fluorogenic substrate, 60 min; hit rate 0.006% among 340,000; also: potency is read from the fitted curve at half-maximal effect
#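 Steps: dispense placental human ASM, pin compound, wait 10 min at room temperature, add HMU-PC0 substrate at 9 uM final, incubate 60 min at 37 °C, add stop solution raising pH to 10, read fluorescence.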
# * = called active by the depositor; u = inconclusive; x = no result given; [ ] = another dose, or the depositor's remark. Unless noted, calls follow the shape of the dose curve; as a rule, active = well fitted inhibition curve with a large enough effect; inconclusive = small, poorly fitted or top-dose-only effect; inactive = no such curve, though single readings can be large or run the other way.
SMILES,IDH1 R132H inh,Anesthetic bind,hERG WT inh,KCNH2 3.1 block,S-ASM inh
Cn1c(CCN2CCOCC2)nc2cc(NS(=O)(=O)c3ccccc3)ccc21,7%,-3%,23,-3,2%
COc1ccc2c(c1)C(=O)N1[C@H]3c4cc(Cl)ccc4OC[C@@H]3[C@H](c3ccccc3)[C@]1(C)C(=O)N2,2%,x,-32,-85*,-22%
CC(O)(P(=O)(O)O)P(=O)(O)O,0%,-11%,35,3,14µM*
CN(C)CCOc1ccc(C(C)(C)c2ccccc2)cc1,6%,-17%,-10,-2,3%
COc1cc(C(=O)OCc2cc(=O)n3nc(C4CCCCC4)sc3n2)cc(OC)c1OC,-3%,-7%,x,x,x
O=C(CNC(=O)/C(=C\c1ccc(Br)cc1)NC(=O)c1ccccc1)OCc1ccccc1,3%,-12%,-11,-43,5%
CC(C)C[C@H]1CNC(=S)N1CC1CCN(CC2CCCC2)CC1,2%,x,48,9,-6%
COc1ccc(-c2cc(C3CCN(Cc4ccc([N+](=O)[O-])cc4)CC3)[nH]n2)cc1,-7%,-10%,-87*,-112*,-2%
CCC(C)N(C)Cc1cccc(C2(O)CCN(S(=O)(=O)c3ccc(F)c(C)c3)CC2)c1 (centres undefined),-1%,-11%,-43,-100*,x
Cc1nn(C(=O)c2cccc(F)c2)c(C)c1S(=O)(=O)N1CCOCC1,1%,2%,x,x,x
CC(C)c1cnc2c(c1SCC(=O)c1ccc(Cl)cc1)c(=O)n(C)c(=O)n2C,0%,56%,x,x,x
COc1ccc(Cn2c(C3CCCCC3)nc3c(c(=O)c4ccccc4n3C)c2=O)cc1,u,-2%,2,6,-14%
CN(C(=O)C1=CC(c2ccc3c(c2)OCO3)=NS(=O)(=O)N1C)c1ccccc1,16%,u,x,x,x
CCC(=O)c1ccc(OCC(=O)OCC(=O)NC2CCCCCCC2)cc1,-11%,5.6µM*,3,-7,-8%
C(/C=C/c1ccccn1)=C\c1ccccc1,9%,x,-5,-81*,3%
CCCCn1c(=N)n(CC(O)COc2ccccc2)c2ccccc21 (centres undefined),0%,-15%,8,-23,-1%
COc1cc(OC)c(OC)cc1CN1CCN(Cc2cccn2C)CC1,8%,-6%,-122*,10,2%
CCCCOc1ccc(S(=O)(=O)Nc2cccc(-c3ccc(N4CCOCC4)nn3)c2)cc1,-14%,u,x,x,x
CC(=O)NC(C)CCc1ccccc1 (centres undefined),4%,5%,-13,-3,6%
C=CCc1ccc(OCC(O)CN2CCN(Cc3ccc(Cl)cc3)CC2)c(OC)c1 (centres undefined),2%,-6%,-50,-83*,-2%
Cc1ccc(NC(=O)Cn2c(=O)nc(-c3ccccc3F)c3cc(Cl)ccc32)c(Br)c1,-6%,-17%,x,x,x
COc1ccc(C(CNC(=O)c2cccc(NS(=O)(=O)c3ccc(Br)cc3)c2)N(C)C)cc1 (centres undefined),-5%,x,7,-80*,0%
CCOCCCN(C)C1CCN(C(=O)c2oc3ccccc3c2NC(=O)c2ccc(F)cc2)CC1,12%,-12%,-82*,-92*,2%
CCC(C)c1ccc(NC(=S)NCc2cccnc2)cc1 (centres undefined),4%,-13%,1,-94*,0%
O=[N+]([O-])c1ccc(CN2CCC(Cc3ccccc3)CC2)cc1,2%,-18%,3,u,0%
SMILES,IDH1 R132H inh,Anesthetic bind,hERG WT inh,KCNH2 3.1 block,S-ASM inh
Clc1ccc(OCc2nc3ccccc3[nH]2)cc1,-1%,-5%,1,5,4%
C[C@@H]1CCC(=O)N(C[C@@H](C)CSc2ccc(Br)cc2)CC1,12%,x,-1,-113*,-2%
CN(CC[C@@H](Oc1ccc(C(F)(F)F)cc1)c1ccccc1)CC(=O)O,x,-23%,x,x,x
CC(C)=C(NC(=O)c1ccccc1)C(=O)NCc1ccccc1,5%,-4%,-8,-118*,3%
O=C(Nc1ccc(CN2CCOCC2)cc1)c1ccc(-c2ccc(Cl)cc2Cl)o1,9%,u,0,-87*,-19%
O=C(OCC1OC(OC(=O)c2cc(O)c(O)c(OC(=O)c3cc(O)c(O)c(O)c3)c2)[C@@H](OC(=O)c2cc(O)c(O)c(OC(=O)c3cc(O)c(O)c(O)c3)c2)C(OC(=O)c2cc(O)c(O)c(OC(=O)c3cc(O)c(O)c(O)c3)c2)C1OC(=O)c1cc(O)c(O)c(OC(=O)c2cc(O)c(O)c(O)c2)c1)c1cc(O)c(O)c(OC(=O)c2cc(O)c(O)c(O)c2)c1 (some centres undefined),x,-16%,x,x,x
OC(CNCCC(c1ccccc1)c1ccccc1)COc1ccccc1 (centres undefined),6%,-14%,-11,-97*,-6%
CCNS(=O)(=O)c1ccc(Br)c(OC)c1,-1%,u,-29,-93*,2%
COc1ccccc1C(=O)Nc1ccnn1C1CCN(Cc2ccccc2OCCO)CC1,9%,-10%,-39,-82*,-3%
CCOc1ccc(CCNC(=O)CSCc2nc(-c3cccc(C)c3)oc2C)cc1OCC,-1%,-3%,x,x,x
CCOc1ccc(N2CC(NC(=O)/C=C\c3ccc4c(c3)OCO4)CC2=O)cc1 (centres undefined),4%,1%,x,x,x
CC1(C)CC(=O)C2=C(C1)N=C1SCCC(=O)N1C2c1ccccc1 (centres undefined),5%,-13%,-12,-71*,12%
CC[C@H](C)[C@H](NC(=O)[C@H](CO)NC(=O)[C@H](C)NC(=O)[C@H](C)NC(=O)[C@H](CCC(N)=O)NC(=O)[C@H](CCCCN)NC(=O)[C@H](CCCN=C(N)N)NC(=O)[C@@H](N)CS)C(=O)N[C@@H](CCCCN)C(=O)N[C@H](C(=O)N[C@@H](C)C(=O)N[C@H](C(=O)N[C@@H](CO)C(=O)O)C(C)C)C(C)C,x,-5%,x,x,x
CCC(=O)c1ccc(OCC(O)CN2CCN(C(c3ccccc3)c3ccccc3)CC2)cc1 (centres undefined),-6%,-13%,-88*,-98*,-1%
CC(C)c1ccc(CNc2ccc(N3CCOCC3)cc2)cc1,8%,-21%,-131*,-175*,-3%
CN1CCN(C(=O)/C(=C/c2ccc(N(C)C)cc2)NC(=O)c2ccccc2)CC1,-4%,-3%,0,-2,17%
Cc1cccc(NC(=O)CN(C)S(=O)(=O)c2ccc(-c3ccc(=O)[nH]n3)s2)c1C,-13%,3%,0,4,-9%
NCC1CCCCC1CC(=O)O (centres undefined),x,4%,x,x,x
Cc1cc(C)c2c(=O)cc(C(=O)Nc3ccc(S(=O)(=O)Nc4onc(C)c4C)cc3)oc2c1,10%,-10%,x,x,x
CC1CCC(NC(=O)c2ccc3c(c2)N(Cc2ccccc2F)C(=O)c2ccccc2S3)CC1 (centres undefined),11%,-18%,x,x,x
